# Measurements taken from PubChem BioAssay (NCATS).
# Several values for one entry are separate records, joined by “and”; a condition that tells them apart may be missing. Equal entries are not always repeated. Inconclusive results are not listed. A call without a number means that no potency is given here. Activity calls are given as the source filed them. Unless noted, the call rests on the fitted dose curve.
# Assays:
# [1] = biological target: Peroxisome proliferator-activated receptor delta (Homo sapiens) (UniProt Q03181); assay: qHTS assay for small molecule antagonists of peroxisome proliferator-activated receptor delta signaling (AID 588535; active means well fitted inhibition curve with a large enough effect in the signal ratio, with a control signal flat, not every such curve was filed as active; the % refers to the signal ratio); conditions: HEK293T PPARd-UAS-bla, beta-lactamase FRET ratio, 18 h; series mostly up to 76.7 µM
# How it was run: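 Titrations were run on PPAR-delta-UAS-bla HEK293T cells in charcoal/dextran-stripped serum, incubated 18 h at 37 C. CCF4 fluorescence (460/530 nm) after 2 h RT; Hill equation yields IC50 and maximal response.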
# [2] = biological target: Peroxisome proliferator-activated receptor gamma (Homo sapiens) (UniProt P37231); assay: qHTS assay for small molecule agonists of peroxisome proliferator-activated receptor gamma signaling (AID 588536; active means well fitted curve in the direction sought with a large enough effect in the signal ratio, with a control signal flat, not every such curve was filed as active; the % refers to the signal ratio); conditions: HEK293 PPARg-UAS-bla, beta-lactamase ratio, 16 h, percent of rosiglitazone response, DMSO as zero; series mostly up to 76.7 µM
# How it was run: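 Compound treatment: 16 h, 37 C, HEK293 GeneBLAzer cells. Detection: CCF4, 2 h RT. Values: Hill-fit EC50, efficacy as % of 2 uM rosiglitazone.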
# [3] = biological target: Peroxisome proliferator-activated receptor gamma (Homo sapiens) (UniProt P37231); assay: qHTS assay for small molecule antagonists of peroxisome proliferator-activated receptor gamma signaling (AID 588537; active means well fitted inhibition curve with a large enough effect in the signal ratio, with a control signal flat, not every such curve was filed as active; the % refers to the signal ratio; further: potency means the concentration at half of the fitted maximal effect); conditions: HEK293 PPARg-UAS-bla, beta-lactamase ratio, antagonist mode; series mostly up to 76.8 µM
# How it was run: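 Antagonist-mode β-lactamase reporter screen run as a titration series. HEK293 PPARγ-UAS-bla cells are stimulated with rosiglitazone (50 nM final) for 16 h, then CCF4 is read at 460/530 nm. Data are scaled between DMSO and rosiglitazone and fitted to the Hill equation.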
# [4] = biological target: Vitamin D3 receptor (Homo sapiens) (UniProt P11473); assay: qHTS assay for small molecule antagonists of vitamin D receptor signaling (AID 588541); conditions: HEK293T VDR-UAS-bla, beta-lactamase ratio, antagonist mode; series mostly up to 76.7 µM;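 further: receptor activated by calcitriol during compound treatment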
# How it was run: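 Antagonist-mode beta-lactamase reporter assay: HEK293T VDR-UAS-bla cells were exposed to titrated compound alongside 1-alpha,25-dihydroxyvitamin D3 at 3 nM final for 16 h. Values were normalized to the 50 nM agonist control and DMSO basal, with IC50 and efficacy from Hill equation fits.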
# [5] = biological target: Vitamin D3 receptor (Homo sapiens) (UniProt P11473); assay: qHTS assay for small molecule agonists of vitamin D receptor signaling (AID 588543); conditions: HEK293T VDR-UAS-bla, beta-lactamase ratio, 16 h; series mostly up to 76.8 µM
# How it was run: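 Measured: β-lactamase reporter activity (CCF4, 405 nm excitation, 460/530 nm emission) in HEK293T VDR-UAS-bla cells after 16 h compound exposure at 37 °C. Normalization against 50 nM 1α,25-dihydroxyvitamin D3 and DMSO; Hill-fit EC50.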
# [6] = qHTS assay for small molecule agonists of retinoid X receptor alpha signaling (AID 588544); conditions: HEK293T RXRa-UAS-bla, beta-lactamase reporter, 18 h; 530 nm emission
# [7] = biological target: Retinoic acid receptor RXR-alpha (Homo sapiens) (UniProt P19793); assay: as above; conditions: HEK293T RXRa-UAS-bla, beta-lactamase reporter, 18 h; series mostly up to 76.7 µM
# [8] = biological target: Thyroid hormone receptor beta (Homo sapiens) (UniProt P10828); assay: qHTS assay for small molecule agonists of thyroid hormone receptor beta signaling (AID 588545); conditions: TR-UAS-bla GripTite HEK 293, beta-lactamase ratio, agonist mode, 18 h, percent of T3 response, DMSO as zero; series mostly up to 76.7 µM
# How it was run: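 Agonist-mode beta-lactamase reporter assay, HEK 293 cells, 2% charcoal/dextran FBS; cells plated 4 hrs, compound 18 hrs at 37 C, CCF4 2 hrs RT. Normalized to 10 nM T3 (100%) and DMSO (0%); Hill fit gives EC50, efficacy.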
# [9] = qHTS assay for small molecule antagonists of retinoid X receptor alpha signaling (AID 588546); conditions: HEK293T RXRa-UAS-bla, beta-lactamase ratio, antagonist mode; measured here: W530 green channel, cytotoxicity proxy;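 further: cells stimulated with 9-cis-retinoic acid as agonist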
# How it was run: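 Beta-lactamase reporter inhibition, read as CCF4 fluorescence ratio (ex 405, em 460/530 nm) after 2 h at RT. HEK293T UAS-bla cells, 2500/well, were stimulated with 9-cis-RA at 500 or 100 nM final alongside test compound for 18 h at 37 C.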
# [10] = biological target: Thyroid hormone receptor beta (Homo sapiens) (UniProt P10828); assay: qHTS assay for small molecule antagonists of thyroid hormone receptor beta signaling (AID 588547; active means well fitted inhibition curve with a large enough effect in the signal ratio, with a control signal flat, not every such curve was filed as active; the % refers to the signal ratio;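 further: cells stimulated with 0.4 nM T3 agonist during compound exposure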); conditions: TR-UAS-bla HEK293, beta-lactamase ratio, antagonist mode, 18 h
# How it was run: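 Inhibition of T3-driven (0.4nM final) beta-lactamase reporter activity was measured over 0.59 nM to 92 uM compound after 18 h at 37 C. The cells were GripTite HEK293 TR-UAS-bla in charcoal/dextran-stripped serum, with CCF4 ratio read-out and IC50 from Hill fits.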
# Sequence of Peroxisome proliferator-activated receptor gamma (Homo sapiens) (P37231 whole entry, looked up): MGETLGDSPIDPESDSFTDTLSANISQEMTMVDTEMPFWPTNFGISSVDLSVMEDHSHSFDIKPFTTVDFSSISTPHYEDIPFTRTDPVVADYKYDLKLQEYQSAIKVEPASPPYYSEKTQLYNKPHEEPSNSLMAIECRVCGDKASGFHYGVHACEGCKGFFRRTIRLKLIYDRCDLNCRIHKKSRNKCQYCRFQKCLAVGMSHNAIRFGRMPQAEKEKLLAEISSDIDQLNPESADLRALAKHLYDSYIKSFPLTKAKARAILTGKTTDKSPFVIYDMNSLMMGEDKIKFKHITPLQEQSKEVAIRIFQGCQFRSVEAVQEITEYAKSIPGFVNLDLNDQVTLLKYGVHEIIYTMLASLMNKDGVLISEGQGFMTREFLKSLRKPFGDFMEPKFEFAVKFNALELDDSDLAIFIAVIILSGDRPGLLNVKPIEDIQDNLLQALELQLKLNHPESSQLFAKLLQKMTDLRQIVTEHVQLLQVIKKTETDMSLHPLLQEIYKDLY
# Sequence of Peroxisome proliferator-activated receptor delta (Homo sapiens) (Q03181 whole entry, looked up): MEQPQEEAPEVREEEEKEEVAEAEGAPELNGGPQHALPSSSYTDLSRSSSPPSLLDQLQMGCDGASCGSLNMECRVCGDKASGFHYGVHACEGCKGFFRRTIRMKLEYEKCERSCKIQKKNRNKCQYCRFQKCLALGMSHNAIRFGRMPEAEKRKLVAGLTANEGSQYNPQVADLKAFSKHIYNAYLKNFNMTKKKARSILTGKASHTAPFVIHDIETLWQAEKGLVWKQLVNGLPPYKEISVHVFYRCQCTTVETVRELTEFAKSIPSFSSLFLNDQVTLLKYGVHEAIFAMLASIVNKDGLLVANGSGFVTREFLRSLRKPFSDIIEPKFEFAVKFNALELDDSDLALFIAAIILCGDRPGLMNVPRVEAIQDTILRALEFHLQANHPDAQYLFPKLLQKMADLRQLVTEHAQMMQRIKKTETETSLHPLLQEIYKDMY
# Sequence of Vitamin D3 receptor (Homo sapiens) (P11473 whole entry, looked up): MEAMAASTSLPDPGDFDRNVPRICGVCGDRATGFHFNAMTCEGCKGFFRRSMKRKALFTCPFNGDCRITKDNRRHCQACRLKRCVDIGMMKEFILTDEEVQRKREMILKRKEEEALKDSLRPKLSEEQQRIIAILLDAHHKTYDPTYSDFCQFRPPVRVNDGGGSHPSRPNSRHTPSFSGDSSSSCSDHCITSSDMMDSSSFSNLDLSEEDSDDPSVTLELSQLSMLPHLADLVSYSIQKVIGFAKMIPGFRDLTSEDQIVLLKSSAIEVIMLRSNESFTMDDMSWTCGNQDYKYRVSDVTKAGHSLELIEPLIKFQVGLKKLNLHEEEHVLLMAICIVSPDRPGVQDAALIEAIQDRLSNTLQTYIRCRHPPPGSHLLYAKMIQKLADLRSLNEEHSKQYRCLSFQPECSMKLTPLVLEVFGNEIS
# Sequence of Thyroid hormone receptor beta (Homo sapiens) (P10828 whole entry, looked up): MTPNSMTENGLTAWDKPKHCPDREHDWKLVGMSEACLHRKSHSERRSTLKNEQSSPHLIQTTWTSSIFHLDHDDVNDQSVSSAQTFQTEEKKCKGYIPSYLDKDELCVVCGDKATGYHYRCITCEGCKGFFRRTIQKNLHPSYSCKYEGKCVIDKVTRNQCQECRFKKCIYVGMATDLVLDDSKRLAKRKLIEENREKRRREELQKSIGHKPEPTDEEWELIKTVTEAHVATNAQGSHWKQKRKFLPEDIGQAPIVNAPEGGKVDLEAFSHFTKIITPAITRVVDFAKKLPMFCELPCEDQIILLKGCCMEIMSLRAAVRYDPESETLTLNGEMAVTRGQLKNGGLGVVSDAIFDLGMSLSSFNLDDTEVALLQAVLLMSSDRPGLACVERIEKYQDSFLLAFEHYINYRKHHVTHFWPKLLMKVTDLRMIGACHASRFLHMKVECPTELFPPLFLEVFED
# Sequence of Retinoic acid receptor RXR-alpha (Homo sapiens) (P19793 whole entry, looked up): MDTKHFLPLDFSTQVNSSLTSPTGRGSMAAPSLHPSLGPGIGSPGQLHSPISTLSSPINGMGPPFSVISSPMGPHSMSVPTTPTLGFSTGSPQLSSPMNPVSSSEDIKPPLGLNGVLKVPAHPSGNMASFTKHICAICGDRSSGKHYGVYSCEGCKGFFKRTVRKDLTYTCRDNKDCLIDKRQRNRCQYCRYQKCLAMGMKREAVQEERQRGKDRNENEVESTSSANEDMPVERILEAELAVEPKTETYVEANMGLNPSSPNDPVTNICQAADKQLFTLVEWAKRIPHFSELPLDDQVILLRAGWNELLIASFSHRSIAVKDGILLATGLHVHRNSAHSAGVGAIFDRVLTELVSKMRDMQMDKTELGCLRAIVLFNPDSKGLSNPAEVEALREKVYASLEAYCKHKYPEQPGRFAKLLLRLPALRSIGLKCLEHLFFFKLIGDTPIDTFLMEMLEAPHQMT
SMILES,outcome [1],outcome [2],Potency [3],outcome [4],outcome [5],max response [6],outcome [7],outcome [8],max response [9],activity change % (negative = inhibition) [10]
Cc1cn([C@H]2C[C@H](N=[N+]=[N-])[C@@H](CO)O2)c(=O)[nH]c1=O,inactive,inactive,inactive,inactive,inactive,27.7% and 12.8%,inactive,inactive,15.5% and -2.05%,5.41% (inactive) and 12% (inactive)
CC(COc1ccccc1)N(CCCl)Cc1ccccc1 (centres undefined),,inactive,,inactive,inactive,23% and 19%,inactive,inactive,9.59% and -12.9%,-2.59% (inactive) and 11.4% (inactive)
CC(C)NCC(O)c1ccc(O)c(O)c1 (centres undefined),inactive,inactive,inactive,inactive,inactive,-7.52% and -0.93%,inactive,inactive,-15.7% and 0.88%,-0.838% (inactive) and 16% (inactive)
N[C@@H](Cc1c[nH]c2ccc(O)cc12)C(=O)O,inactive,inactive,inactive,inactive,inactive,-7.77%,inactive,,1.87%,-8.63% (inactive)
O=c1c(-c2ccc(O)cc2)coc2cc(O)cc(O)c12,,,,inactive,inactive,,,inactive,18.6%,-35.3% (inactive)
Cc1ccc(-c2cc(C(F)(F)F)nn2-c2ccc(S(N)(=O)=O)cc2)cc1,,,,,,,,,,17.3% (inactive)
O=C(Nc1ccc([N+](=O)[O-])cc1Cl)c1cc(Cl)ccc1O,,,,,,,,inactive,3.51%,
Nc1c2c(nc3ccccc13)CCCC2,,inactive,,,,,,inactive,12.8%,-14.9% (inactive)
COc1cc2c(c(OC)c1OC)-c1ccc(OC)c(=O)cc1[C@@H](NC(C)=O)CC2,,,,,inactive,,,inactive,,
NS(=O)(=O)c1cc2c(cc1Cl)NCNS2(=O)=O,,inactive,inactive,inactive,inactive,1.78% and -10.2%,inactive,inactive,-4.08% and -3.49%,-1.87% (inactive) and 13.1% (inactive)
Cn1c(=O)c2c(ncn2C)n(C)c1=O,,inactive,inactive,,,-3.75% and 14.5%,inactive,,0.479% and 2.47%,
CC(C)C(=O)Nc1ccc([N+](=O)[O-])c(C(F)(F)F)c1,,inactive,inactive,,,,,inactive,2.09% and 2.52%,-0.269% (inactive) and 16% (inactive)
NCCS(=O)(=O)O,,inactive,inactive,inactive,inactive,-14.9%,inactive,inactive,-6.13%,-15.9% (inactive)
C[C@](N)(Cc1ccc(O)c(O)c1)C(=O)O,inactive,inactive,inactive,inactive,inactive,-1.09%,inactive,inactive,-16.7%,1.38% (inactive)
COc1ccc2c(c1)c(CC(=O)O)c(C)n2C(=O)c1ccc(Cl)cc1,,,,,,,,inactive,,
CN(C)CCOC(c1ccccc1)c1ccccc1,,,,,,,,,,-3.52% (inactive)

SMILES,outcome [1],outcome [2],Potency [3],outcome [4],outcome [5],max response [6],outcome [7],outcome [8],max response [9],activity change % (negative = inhibition) [10]
Cn1c(=O)c2[nH]cnc2n(C)c1=O,,inactive,,,,-12.6%,inactive,inactive,-3.21%,-10.4% (inactive)
COc1ccc2[nH]cc(CCNC(C)=O)c2c1,inactive,inactive,inactive,inactive,inactive,4.26% and -2.38% and 20.7%,inactive,inactive,15.5% and 6.29% and -2.26%,-14% (inactive) and 1.14% (inactive) and 10.4% (inactive)
CC#C[C@]1(O)CC[C@H]2[C@@H]3CCC4=CC(=O)CCC4=C3[C@@H](c3ccc(N(C)C)cc3)C[C@@]21C,,,,,,,,inactive,,
CCC1(c2ccccc2)C(=O)NCNC1=O,,inactive,inactive,inactive,inactive,-2.48% and -11.6%,inactive,inactive,-5.6% and -16.4%,-16.1% (inactive)
CC(C)(Oc1ccc(C2CC2(Cl)Cl)cc1)C(=O)O (centres undefined),inactive,,inactive,inactive,inactive,,,inactive,3.34%,-9.34% (inactive)
O=c1[nH]cc(F)c(=O)[nH]1,,,,inactive,inactive,-12.4%,inactive,,-11.8%,
Nc1ccn([C@H]2CC[C@@H](CO)O2)c(=O)n1,inactive,inactive,inactive,,,-7.85% and -11%,inactive,inactive,-1.8% and -6%,1.36% (inactive) and 5.95% (inactive)
CN(Cc1cnc2nc(N)nc(N)c2n1)c1ccc(C(=O)N[C@@H](CCC(=O)O)C(=O)O)cc1,,,0.447 µM (active),,,,,inactive,,-21.4% (inactive)
O=C(c1ccc(OCCN2CCCCC2)cc1)c1c(-c2ccc(O)cc2)sc2cc(O)ccc12,,,39.8 µM (active),,inactive,,,,-24.2%,
Cn1cnc2c1c(=O)[nH]c(=O)n2C,inactive,inactive,inactive,inactive,inactive,,,inactive,-0.801%,8.64% (inactive)
CCOC(=O)C(C)(C)Oc1ccc(Cl)cc1,inactive,inactive,inactive,inactive,inactive,-9.24%,inactive,inactive,-5.41%,7.19% (inactive)
Clc1ccc(C(c2ccccc2Cl)C(Cl)Cl)cc1 (centres undefined),inactive,,,,,,,inactive,,-34.3% (inactive)
O=C(CCCN1CCC(O)(c2ccc(Cl)cc2)CC1)c1ccc(F)cc1,,inactive,inactive,,,-1.31%,inactive,inactive,6.93%,-36.9% (inactive)
CC(C)Cc1ccc(C(C)C(=O)O)cc1 (centres undefined),inactive,inactive,inactive,,,27.4%,inactive,inactive,4.68%,-8.69% (inactive)
Cc1cn([C@H]2C=C[C@@H](CO)O2)c(=O)[nH]c1=O,inactive,inactive,inactive,inactive,inactive,-12.5% and -2.44% and -13%,inactive,inactive,-1.05% and 0.328% and -3.51%,3.32% (inactive) and -6.39% (inactive)
